Hits are enriched below; roughly 7.3% of the tested compounds scored in any of these assays.
Rab9 promoter act = qHTS Assay for Rab9 Promoter Activators; Huh7 Rab9 promoter-luciferase reporter, luminescence, 24 h; Potency, µM (series often up to 9.22 µM), for inactives: at the highest dose activation, negative = inhibition, hits mostly activators; hit rate 2.8% among 320,000; AID 485297, 2010; note: % of control where 0% means no effect; nearly all actives have a fitted effect of over 60% in size
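Quantitative HTS format; Huh7 Rab9-luciferase reporter cells (1500/well) receive compound 2 h post-plating, incubate 24 h at 37 °C, then get luciferase reagent for 10 min before luminescence reading.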
SMN2 splice enh = qHTS Assay for Enhancers of SMN2 Splice Variant Expression; HEK293 SMN2-luciferase splicing reporter, luminescence, 30-36 h; Potency, µM (doses to about 46.1 µM), without a hit: at the highest dose activity change, positive = activation, actives largely listed as activators; hit rate 2.8% among 210,000; AID 1458, 2008; note: % of control where 0% means no effect; nearly all actives have a fitted effect of over 55% in size
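HEK293 cells carry an SMN2 minigene-luciferase reporter in which exon 7 inclusion puts luciferase in frame. Cells were seeded at 2000 cells/well, attached for 10-12 hours, then exposed to compounds for 30-36 hours at 37C before ONE-Glo luminescence.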
ELG1 genotox = qHTS screen for small molecules that induce genotoxicity in human embryonic kidney (HEK293T) cells expressing luciferase-tagged ELG1; hit rate 1.3% among 330,000; AID 504466, 2011; Potency, µM (series often up to 46 µM), without a hit: at the top dose activity change, positive = activation, actives largely listed as activators; HEK293T ELG1-luciferase reporter, luminescence, 16 h; note: % of control where 0% means no effect; nearly all actives have a fitted effect of over 60% in size
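DMSO vehicle served as control against compound-treated ELG1-luciferase HEK293T cells; exposure lasted 16 hr at 37 °C and 5% CO2, followed by ONE-Glo luminescence detection after 30 min.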
FLuc modulator = qHTS profiling assay for firefly luciferase inhibitor/activator using purifed enzyme and Km concentrations of substrates (counterscreen for miR-21 project); Luciferin 4-monooxygenase (Photinus pyralis), P08659; purified FLuc, Km substrates, luminescence inhibition; Potency, µM (series often up to 57.5 µM), without a hit: top-dose activity change, negative = inhibition, hits mostly inhibitors; hit rate 6.9% among 360,000; AID 588342, 2011;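 note: plate controls were vehicle for no effect and reference inhibitor for full effect; nearly all actives have a fitted effect of over 55% in size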
Target sequence (P08659 whole entry, looked up): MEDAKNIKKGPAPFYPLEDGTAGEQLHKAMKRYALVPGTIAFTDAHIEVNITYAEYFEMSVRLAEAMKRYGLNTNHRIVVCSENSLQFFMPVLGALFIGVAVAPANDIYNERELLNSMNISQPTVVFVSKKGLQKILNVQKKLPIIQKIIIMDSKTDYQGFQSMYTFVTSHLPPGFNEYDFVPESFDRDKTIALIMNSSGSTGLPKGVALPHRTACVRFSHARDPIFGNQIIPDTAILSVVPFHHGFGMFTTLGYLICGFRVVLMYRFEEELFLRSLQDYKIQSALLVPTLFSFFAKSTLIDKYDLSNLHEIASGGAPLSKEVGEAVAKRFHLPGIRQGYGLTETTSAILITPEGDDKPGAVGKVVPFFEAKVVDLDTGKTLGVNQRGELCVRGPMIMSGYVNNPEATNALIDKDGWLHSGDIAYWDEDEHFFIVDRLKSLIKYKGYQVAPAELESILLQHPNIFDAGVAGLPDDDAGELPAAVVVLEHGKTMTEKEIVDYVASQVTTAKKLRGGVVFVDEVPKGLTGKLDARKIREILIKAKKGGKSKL
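Purified P. pyralis luciferase (10nM final) with 10uM D-luciferin and 10uM ATP (Km levels) in 50mM Tris acetate pH 7.5, 10mM Mg acetate, 0.01% Tween-20, 0.05% BSA; qHTS 6-point titration, ~60 µM downward; luminescence read.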
p53 reactivator = qHTS assay for re-activators of p53 using a Luc reporter; H1299 p53-A138V BP100-luciferase reporter, luminescence, 24 h; Potency, µM (top dose mostly 92.2 µM), for the others: at the highest dose activity change, positive = activation, usual class: activators; hit rate 0.063% among 320,000; note: % of control where 0% means no effect; nearly all actives have a fitted effect of over 45% in size
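p53-null H1299 cells stably carrying temperature-sensitive p53-A138V and a BP100-luciferase reporter were pinned with compounds (4-point, 1:5 series) and held 24 hrs at 37 deg C. Luminescence was read 10 min after detection reagent.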
NPC1 promoter act = qHTS Assay for NPC1 Promoter Activators. Huh7 NPC1 promoter luciferase reporter, 24 h. Potency, µM (top dose mostly 9.22 µM), inactives show top-dose activation, hits mostly activators. hit rate 2.4% among 320,000; note: % of control where 0% means no effect; nearly all actives have a fitted effect of over 60% in size
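NPC1 promoter–luciferase Huh7 cells; 24 h compound; luminescence.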
* = called active by the depositor; [ ] = another dose, or the depositor's remark. Calls come from the whole dose curve; as a rule, active = well fitted curve in the direction sought with a large enough effect; inconclusive = small, poorly fitted or top-dose-only effect, or another doubt; inactive = no such curve, though single readings can be large; an effect the other way counts as inactive or inconclusive. Potency is the fitted concentration of half-maximal effect.

Screening CC(=O)Nc1ccc(SCC(=O)Nc2ccc3c(c2)OCCO3)cc1 returned ELG1 genotox 8% and p53 reactivator inconclusive.
`Cc1nn(C(=O)c2cc3sccc3[nH]2)c(C)c1C` gave Rab9 promoter act inconclusive, SMN2 splice enh inconclusive, ELG1 genotox 16%, FLuc modulator 3µM*, p53 reactivator inconclusive and NPC1 promoter act inconclusive.
For Cc1ccc(C)c(NC(=S)Nc2ncccc2C)c1 the results were Rab9 promoter act inconclusive, ELG1 genotox inconclusive, FLuc modulator 17µM*, p53 reactivator 4% and NPC1 promoter act 22%.
For CCC(C)(C(=O)NC1CCCCC1)N(C(=O)c1cnccn1)c1c(C)n(C)n(-c2ccccc2)c1=O (stereo unspecified) the results were Rab9 promoter act 1%, ELG1 genotox 2%, FLuc modulator -2%, p53 reactivator 15% and NPC1 promoter act -7%.
For CCN1CCN(Cc2c(O)ccc3c2O/C(=C\C=C\c2ccccc2OC)C3=O)CC1 the results were Rab9 promoter act 2%, SMN2 splice enh 4%, ELG1 genotox -1%, FLuc modulator 4.8µM*, p53 reactivator -5% and NPC1 promoter act -1%.
CCOc1ccccc1NC(=O)CN1C(=O)CC(c2ccc(C)c(C)c2)=Nc2ccccc21 was read as FLuc modulator 27µM*.
Screening CCOC(=O)c1[nH]c(C)c(C(=O)OCC(=O)N2CCc3ccccc32)c1C returned Rab9 promoter act -2%, SMN2 splice enh -1%, ELG1 genotox 17%, FLuc modulator -1%, p53 reactivator -2% and NPC1 promoter act -3%.
`c1cncc(-c2csc(NCc3ccco3)n2)c1` gave Rab9 promoter act 25%, SMN2 splice enh 21%, ELG1 genotox 15%, FLuc modulator inconclusive, p53 reactivator 18% and NPC1 promoter act 22%.
`Cc1ccc(C(=O)Nc2ccc3c(c2)OCCO3)c(Cl)c1` gave Rab9 promoter act 0.089µM*, ELG1 genotox inconclusive, FLuc modulator 0.43µM*, p53 reactivator -40% and NPC1 promoter act 0.089µM*.
For COc1ccc(C(=O)N[C@H](C(=O)NCCCSc2ccccc2)C(C)C)cc1 the results were ELG1 genotox -8% and p53 reactivator -5%.
CCOC(=O)CNC(=O)c1ccc(C)cc1 was read as Rab9 promoter act 2%, SMN2 splice enh 10%, ELG1 genotox 10%, FLuc modulator 13µM*, p53 reactivator 1% and NPC1 promoter act 0%.
For CCN(CC)S(=O)(=O)c1ccc2nc(NC(=O)c3ccco3)sc2c1 the results were Rab9 promoter act 8%, SMN2 splice enh 12%, ELG1 genotox 4%, FLuc modulator 19µM*, p53 reactivator 6% and NPC1 promoter act 16%.
Screening CC(CCC#N)[N+](=O)[O-] (stereo unspecified) returned SMN2 splice enh -7%.
Cc1ccc2nc(-c3ccc(NC(=O)C(F)(F)F)cc3)sc2c1 was read as SMN2 splice enh 3% and FLuc modulator 0.48µM*.
COc1cc2nc3c(c([Si](C)(C)C(C)(C)C)c2cc1OC)Cn1c-3cccc1=O was read as SMN2 splice enh 4%.
CN(C1CCCCC1)S(=O)(=O)c1ccc2c(c1)c(=O)c(C(=O)NCc1ccc(Cl)cc1)cn2C was read as SMN2 splice enh -2% and FLuc modulator -1%.
`O=C(OCC(=O)N1CCOCC1)c1ccc2c(c1)OCCO2` gave Rab9 promoter act 20%, SMN2 splice enh 20%, ELG1 genotox 7%, FLuc modulator -18%, p53 reactivator inconclusive and NPC1 promoter act 29%.
Screening NC(=O)C1CCN(c2nc(-c3ccccc3Br)cs2)CC1 returned Rab9 promoter act 0%, ELG1 genotox inconclusive, FLuc modulator inconclusive, p53 reactivator inconclusive and NPC1 promoter act 10%.
Screening Cc1cccc(N2CCN(C(=O)c3c4c(nc5ccccc35)C(=O)N(C3CCCCC3)C4)CC2)c1C returned FLuc modulator -3%.
`CNc1ncnc2c1ncn2[C@@H]1O[C@H](CO)[C@@H](O)[C@H]1O` gave Rab9 promoter act -1%[46.1 µM], SMN2 splice enh 5%, ELG1 genotox 16µM*, FLuc modulator -2%, p53 reactivator 4% and NPC1 promoter act -2%[46.1 µM].
Screening Cc1cccnc1NC(=O)C(C)Oc1ccccc1 (stereo unspecified) returned Rab9 promoter act -1%, SMN2 splice enh 6%, ELG1 genotox 0%, FLuc modulator 7%, p53 reactivator -15% and NPC1 promoter act -2%.
`Cc1nn(S(=O)(=O)c2ccc(C(C)C)cc2)c(C)c1S(=O)(=O)N1CCCCCC1` gave FLuc modulator -18%.
For COCCCNC(=S)NNC(=O)c1cc(-c2cccnc2)nc2ccccc12 the results were Rab9 promoter act -3%, ELG1 genotox 4%, FLuc modulator 11µM*, p53 reactivator 17% and NPC1 promoter act 0%.
`O=C(Nc1ccccc1)Nc1cccn(Cc2c(F)cccc2Cl)c1=O` gave Rab9 promoter act inconclusive, ELG1 genotox 0%, FLuc modulator 11µM*, p53 reactivator 4% and NPC1 promoter act 26%.
COc1ccc(-c2nnc(N3CCCCC3)c3ccccc23)cc1 was read as Rab9 promoter act -3%, SMN2 splice enh -31%, ELG1 genotox -3%, FLuc modulator inconclusive, p53 reactivator 3% and NPC1 promoter act -2%.
`O=C(O)c1cnc2ccccc2n1` gave Rab9 promoter act 7%, SMN2 splice enh -6%, ELG1 genotox 1%, FLuc modulator -10%, p53 reactivator -1% and NPC1 promoter act -1%.
COc1cccc(NC(=O)c2oc3ccccc3c2NC(=O)COc2ccccc2C)c1 was read as SMN2 splice enh 16% and FLuc modulator -14%.
